# Experimental data: article PMC7862700, “An all-to-all approach to the identification of sequence-specific readers for epigenetic DNA modifications on cytosine”
# Legend:
# Assay in all cases: DAPPL (digital affinity profiling via proximity ligation, sequencing); 10 mM Tris-HCl pH 7.5, 50 mM NaCl, 1 mM DTT, 4% glycerol, room temperature, 30 min; GST-TFs on glutathione beads, 16-mer random dsDNA library, 0.1% formaldehyde crosslink after washing; high values mean tight binding
# Conditions in all cases: protein: recombinant; tags: N-terminal GST; dsDNA, one strand shown
# FLI1 = target: T1, FLI1 (Homo sapiens, UniProt Q01543 1-452)
# T1 sequence: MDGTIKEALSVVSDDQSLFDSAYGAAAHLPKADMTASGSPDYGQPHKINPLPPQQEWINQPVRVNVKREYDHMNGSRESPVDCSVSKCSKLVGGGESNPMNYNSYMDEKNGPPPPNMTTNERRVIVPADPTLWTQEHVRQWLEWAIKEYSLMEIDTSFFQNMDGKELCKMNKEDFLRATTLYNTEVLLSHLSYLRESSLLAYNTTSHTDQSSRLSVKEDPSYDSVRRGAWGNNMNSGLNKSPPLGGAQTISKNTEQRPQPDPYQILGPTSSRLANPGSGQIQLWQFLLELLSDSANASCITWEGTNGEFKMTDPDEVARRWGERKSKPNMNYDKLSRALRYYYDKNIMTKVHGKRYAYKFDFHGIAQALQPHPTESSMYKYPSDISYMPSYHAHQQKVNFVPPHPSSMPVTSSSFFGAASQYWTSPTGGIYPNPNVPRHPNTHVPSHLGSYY
# Method in brief: (§1)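 A tag-only sample was pooled with DNA-barcoded human transcription factors that had been expressed in yeast as GST fusions and captured on glutathione beads. The pools were incubated for 30 min at room temperature with 200 nmole of a random double-stranded 16-mer DNA library in Tris/NaCl/DTT/glycerol buffer, then washed, crosslinked with 0.1% formaldehyde, proximity-ligated (BsaI/T4 ligase, 1 h, 37 °C), PCR-amplified and sequenced on an Illumina NextSeq500. Binding signal is each hexamer's read frequency for a factor divided by its frequency for the tag-only sample.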
# ELK1 = target: T2, ELK1 (Homo sapiens, UniProt P19419 1-428)
# T2 sequence: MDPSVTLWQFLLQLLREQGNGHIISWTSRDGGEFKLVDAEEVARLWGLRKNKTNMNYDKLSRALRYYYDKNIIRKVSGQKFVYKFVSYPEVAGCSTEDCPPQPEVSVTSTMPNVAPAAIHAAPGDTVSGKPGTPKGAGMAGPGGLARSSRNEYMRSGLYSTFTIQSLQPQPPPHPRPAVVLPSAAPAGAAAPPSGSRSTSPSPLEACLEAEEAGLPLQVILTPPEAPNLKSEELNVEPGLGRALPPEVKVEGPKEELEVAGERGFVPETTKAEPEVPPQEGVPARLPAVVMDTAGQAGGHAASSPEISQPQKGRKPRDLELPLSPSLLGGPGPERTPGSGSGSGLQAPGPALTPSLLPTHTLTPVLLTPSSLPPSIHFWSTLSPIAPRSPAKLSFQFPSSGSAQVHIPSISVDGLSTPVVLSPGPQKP
# Method in brief: as §1
# GABPA = target: T3, GABPA (Homo sapiens, UniProt Q06546 1-454)
# T3 sequence: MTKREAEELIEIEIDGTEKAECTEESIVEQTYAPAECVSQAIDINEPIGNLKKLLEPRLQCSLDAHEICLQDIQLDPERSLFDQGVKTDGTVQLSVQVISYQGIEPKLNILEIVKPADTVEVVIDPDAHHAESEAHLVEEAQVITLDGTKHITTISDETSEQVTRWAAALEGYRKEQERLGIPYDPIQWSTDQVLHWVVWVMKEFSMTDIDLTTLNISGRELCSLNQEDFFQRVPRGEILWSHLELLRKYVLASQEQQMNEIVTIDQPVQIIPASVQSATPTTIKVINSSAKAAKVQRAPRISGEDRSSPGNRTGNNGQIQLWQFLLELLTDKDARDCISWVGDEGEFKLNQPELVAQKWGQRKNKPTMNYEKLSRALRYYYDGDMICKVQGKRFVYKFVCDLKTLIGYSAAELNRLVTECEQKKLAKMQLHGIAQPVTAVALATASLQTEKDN
# Method in brief: as §1
# ERG = target: T4, ERG (Homo sapiens, UniProt P11308 1-479)
# T4 sequence: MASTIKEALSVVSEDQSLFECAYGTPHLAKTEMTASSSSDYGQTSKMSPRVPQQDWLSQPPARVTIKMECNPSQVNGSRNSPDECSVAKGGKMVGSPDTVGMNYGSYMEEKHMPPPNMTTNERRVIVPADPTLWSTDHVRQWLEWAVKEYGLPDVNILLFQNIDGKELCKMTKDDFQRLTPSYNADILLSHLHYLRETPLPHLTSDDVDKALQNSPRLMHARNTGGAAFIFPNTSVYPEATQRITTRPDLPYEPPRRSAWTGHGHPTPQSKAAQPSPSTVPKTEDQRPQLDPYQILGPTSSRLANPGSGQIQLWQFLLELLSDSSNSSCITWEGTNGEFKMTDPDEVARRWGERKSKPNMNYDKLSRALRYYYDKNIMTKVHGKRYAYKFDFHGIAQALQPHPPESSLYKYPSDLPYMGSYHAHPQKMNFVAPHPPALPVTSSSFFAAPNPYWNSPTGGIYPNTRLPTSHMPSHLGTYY
# Method in brief: as §1
# ELF1 = ELF1 (Homo sapiens, UniProt P32519 1-619)
# Sequence of ELF1 (P32519 whole entry): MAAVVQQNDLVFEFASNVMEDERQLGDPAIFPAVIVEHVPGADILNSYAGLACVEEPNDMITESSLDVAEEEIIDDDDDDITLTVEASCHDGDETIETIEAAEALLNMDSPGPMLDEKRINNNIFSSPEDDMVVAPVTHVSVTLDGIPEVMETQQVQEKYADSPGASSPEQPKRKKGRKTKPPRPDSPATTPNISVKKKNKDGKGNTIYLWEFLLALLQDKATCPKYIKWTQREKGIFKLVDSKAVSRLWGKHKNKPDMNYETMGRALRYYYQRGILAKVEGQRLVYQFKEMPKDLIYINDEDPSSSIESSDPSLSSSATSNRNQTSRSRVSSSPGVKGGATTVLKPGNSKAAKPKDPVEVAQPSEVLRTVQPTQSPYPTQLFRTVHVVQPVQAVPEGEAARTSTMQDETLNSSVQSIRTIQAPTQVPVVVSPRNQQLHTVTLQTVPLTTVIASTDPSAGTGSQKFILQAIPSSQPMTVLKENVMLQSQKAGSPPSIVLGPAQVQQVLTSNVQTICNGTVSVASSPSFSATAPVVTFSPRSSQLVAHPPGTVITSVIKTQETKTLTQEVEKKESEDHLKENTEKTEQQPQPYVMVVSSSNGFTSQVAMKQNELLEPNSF
# Method in brief: as §1
# EHF = target: T5, EHF (Homo sapiens, UniProt Q9NZC4 1-300)
# T5 sequence: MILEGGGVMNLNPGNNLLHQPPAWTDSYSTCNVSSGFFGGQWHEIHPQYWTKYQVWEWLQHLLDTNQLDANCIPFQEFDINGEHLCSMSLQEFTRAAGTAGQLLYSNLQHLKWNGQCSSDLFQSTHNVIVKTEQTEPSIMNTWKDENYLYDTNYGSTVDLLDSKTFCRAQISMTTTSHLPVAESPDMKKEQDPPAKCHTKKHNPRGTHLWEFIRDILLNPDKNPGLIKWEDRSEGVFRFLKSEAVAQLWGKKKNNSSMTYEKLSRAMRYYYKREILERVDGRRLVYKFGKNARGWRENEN
# Method in brief: as §1
# SPI1 = SPI1 (Homo sapiens, UniProt P17947 1-270)
# Method in brief: as §1
# SPIB = SPIB (Homo sapiens, UniProt Q01892 1-262)
# Sequence of SPIB (Q01892 whole entry): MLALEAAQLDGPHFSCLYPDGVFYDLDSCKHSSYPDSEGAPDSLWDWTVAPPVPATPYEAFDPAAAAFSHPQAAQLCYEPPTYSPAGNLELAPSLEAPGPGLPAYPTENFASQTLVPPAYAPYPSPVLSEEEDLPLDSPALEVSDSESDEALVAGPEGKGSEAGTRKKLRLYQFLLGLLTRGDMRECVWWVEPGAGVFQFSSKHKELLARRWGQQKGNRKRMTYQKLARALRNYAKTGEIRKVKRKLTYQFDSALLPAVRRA
# Method in brief: as §1
# ELK3 = target: T6, ELK3 (Homo sapiens, UniProt P41970 1-407)
# T6 sequence: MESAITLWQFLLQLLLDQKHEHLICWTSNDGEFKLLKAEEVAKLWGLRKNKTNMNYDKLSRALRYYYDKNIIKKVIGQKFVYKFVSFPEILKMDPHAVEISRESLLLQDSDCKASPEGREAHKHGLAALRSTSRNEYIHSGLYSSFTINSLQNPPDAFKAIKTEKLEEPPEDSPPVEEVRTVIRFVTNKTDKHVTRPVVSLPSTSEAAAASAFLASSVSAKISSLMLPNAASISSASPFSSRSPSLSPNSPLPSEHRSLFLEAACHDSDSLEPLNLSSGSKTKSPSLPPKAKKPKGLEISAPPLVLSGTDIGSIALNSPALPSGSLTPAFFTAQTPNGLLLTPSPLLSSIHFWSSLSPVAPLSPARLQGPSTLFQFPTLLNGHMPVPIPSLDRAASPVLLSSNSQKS
# Method in brief: as §1
sequence,measurement,setting,value
AAGGAA,binding signal,FLI1,"1.19 fold enrichment (6-mer frequency, TF over GST control)"
same,binding signal,ELK1,"1.27 fold enrichment (6-mer frequency, TF over GST control)"
same,binding signal,GABPA,"1.2 fold enrichment (6-mer frequency, TF over GST control)"
same,binding signal,ERG,"1.44 fold enrichment (6-mer frequency, TF over GST control)"
same,binding signal,ELF1,"1.25 fold enrichment (6-mer frequency, TF over GST control)"
same,binding signal,EHF,"1.48 fold enrichment (6-mer frequency, TF over GST control)"
same,binding signal,SPI1,"1.48 fold enrichment (6-mer frequency, TF over GST control)"
same,binding signal,SPIB,"1.29 fold enrichment (6-mer frequency, TF over GST control)"
same,binding signal,ELK3,"1.21 fold enrichment (6-mer frequency, TF over GST control)"
